# Laboratory results published in PubChem BioAssay (NCI).
# About 83,000 compounds went through this panel and 20% of them were active in at least one assay; those are over-represented in the sample as a whole.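 A percent growth of 40 corresponds to 60% growth inhibition; 0 means no net growth; -100 means all cells died. Active threshold: below 10.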 Values without a mark were called inactive. The source made the active and inactive calls.
# What was measured:
# Assay in all cases: NCI-60 one-dose screen, 48 h (100 = growth as untreated, 0 = no growth, -100 = all killed)
# Conditions in all cases: 10 µM unless noted
# SK-MEL-2 melanoma = system: SK-MEL-2 melanoma
# EKVX NSCLC = system: EKVX NSCLC
# SN12C renal = system: SN12C renal
# UO-31 renal = system: UO-31 renal
# TK-10 renal = system: TK-10 renal
# ACHN renal = system: ACHN renal
# CAKI-1 renal = system: CAKI-1 renal
# A498 renal = system: A498 renal
# CCRF-CEM leukemia = system: CCRF-CEM leukemia
# MOLT-4 leukemia = system: MOLT-4 leukemia
Compound,growth (SK-MEL-2 melanoma),growth (EKVX NSCLC),growth (SN12C renal),growth (UO-31 renal),growth (TK-10 renal),growth (ACHN renal),growth (CAKI-1 renal),growth (A498 renal),growth (CCRF-CEM leukemia),growth (MOLT-4 leukemia)
CCCCCCNC(=O)Oc1ccc(/C(=C(/C)Cc2ccc(OC)cc2)c2ccc(OCCCN(C)C)cc2)cc1,26.9%,83%,45.8%,0.897% (active),51.3%,37%,44.5%,97.3%,-2.26% (active),-12.3% (active)
Cc1oc(-c2ccc(Cl)cc2)nc1/C=C/C(=O)c1ccccc1,100%,95%,95.6%,83.9%,122%,101%,91.9%,101%,97%,92.3%
COCCn1cc(-c2nc(-c3cc4cccnc4n3CCOC)cs2)c2cc(OC)ccc21,71.6%,26%,78.8%,61.9%,14%,68.3%,70.4%,66.8%,35.2%,58.4%
O=C1/C(=C/c2ccc(Cl)cc2)COc2ccc(O)cc21,101%,95.5%,69%,53.1%,100%,80%,70.8%,100%,-5.84% (active),14.8%
Cc1nnc(-n2c(O)cc(=O)n(-c3ccccc3)c2=S)nc1/C=C/c1ccc(N(C)C)cc1,55.2%,66.7%,65.3%,17.1%,28.1%,62%,23.4%,52.1%,52.5%,56.1%
O=C(c1ccc(-c2nc(CSc3nc4ccccc4s3)no2)cc1)N1CCSCC1,45.7%,47.1%,82.3%,55.6%,55.1%,60.4%,63.5%,82.1%,71.2%,-1.49% (active)
C=C1C(=O)O[C@H]2[C@H]1CC/C(COC(=O)CSCCSCC(=O)OC/C1=C/CC[C@@]3(C)O[C@H]3[C@H]3OC(=O)C(=C)[C@@H]3CC1)=C\CC[C@@]1(C)O[C@@H]21,70%,11%,-10.4% (active),7.85% (active),16.6%,2.6% (active),9.17% (active),88.7%,-41.5% (active),-22.5% (active)
CCN1C(=O)N(CC)C2C1NN=c1s/c(=C\c3ccc(Cl)cc3Cl)c(=O)n12 (stereo not given),45.7%,50.1%,21.5%,35.9%,67.7%,26.7%,21.1%,16.9%,9.4% (active),12.9%
CCN(CC)CCOc1ccc(-c2c(-c3ccccc3)c(=O)oc3ccccc23)cc1,82.5%,94.6%,80.3%,61.5%,95.9%,100%,97.5%,72%,95.7%,80.7%
COc1ccc(-c2csc(NC(=O)CSc3nc(-c4ccccc4)cc(=O)[nH]3)n2)cc1,59.7%,58.1%,80.3%,65.6%,78.9%,63%,74.7%,64.7%,57.9%,14.4%
CC(C)(C)n1cc(-c2ccnc(NCCNS(=O)(=O)c3cccc(F)c3)c2)c(-c2ccccc2)n1,105%,70.6%,90.1%,67%,105%,99.5%,90.4%,27.1%,93.8%,74.4%
c1cnc2[nH]cc(-c3csc(-c4cn(CCCN5CCOCC5)c5ccccc45)n3)c2c1,82.6%,47.9%,64.5%,23%,69.6%,32.8%,47.5%,53.9%,17.4%,16.6%
CC(C)N1CN2C(=S)NC3C2N(C1)C(=S)N3C (stereo not given),93.4%,103%,97.6%,95.9%,97.2%,117%,92.6%,102%,94.8%,104%
COc1cc2c(c(OC)c1OC)CCC(c1cccc(C(=O)Nc3cccc(Br)c3)c1)O2 (stereo not given),76.8%,50.4%,55.9%,54.7%,78.7%,84.3%,57.8%,28.8%,69%,49.4%
O=C(Cn1c(=O)sc2nc3ccccc3nc21)Nc1ncc(Cc2cccc(Cl)c2Cl)s1,103%,75.1%,92.2%,65.5%,95.5%,100%,71.7%,113%,99.8%,99.8%
Cc1ccc2c3c(c(=O)[nH]c2c1)C1(C(C#N)=C(N)O3)c2cc(Br)ccc2-c2ccc(Br)cc21,32.6%,-32.9% (active),-32.3% (active),-62.3% (active),-36.2% (active),-15.8% (active),-64.3% (active),-18.8% (active),32.6%,21.3%
CCCCN[C@H]1CC[C@@]2(C)[C@@H](CC[C@@]3(C)[C@H]2[C@H](O)C[C@H]2/C(=C(\CCC=C(C)C)C(=O)OC)[C@@H](OC(C)=O)C[C@@]23C)[C@@H]1C,106%,96.9%,94.6%,81.5%,97.4%,91.7%,90.6%,97.7%,41.3%,10.6%
O=C(/C=C/c1cccs1)c1ccc(Cl)nc1,98%,102%,103%,93.5%,84.2%,106%,94%,85.6%,91.4%,99.6%
CCNc1cc(-c2cccc(OC(F)(F)F)c2)nc2ccc(N3CCCC3)cc12,6.05% (active),17.1%,9.26% (active),5.13% (active),35.5%,-12.7% (active),30.6%,58.9%,13.4%,2.48% (active)
Cc1ccccc1Cn1cnc2ccc(-c3cc(NC(=O)c4ccc(NC5CCN(C)CC5)cc4)n[nH]3)cc21,98.3%,91.9%,29.7%,89.2%,105%,107%,68.6%,47.8%,72%,43%
COc1cc(-n2cc(-c3cc(O)c(C/C=C(\C)CCC=C(C)C)c(O)c3)nn2)cc2c1O[C@]1(C)CC[C@@H](O)C(C)(C)[C@H]1C2,-17.1% (active),28%,24.9%,-53.8% (active),40.2%,16.6%,12%,10.7%,0.511% (active),-0.403% (active)
c1ccc(C2=NN[C@H](c3cn(-c4ccccc4)nc3-c3ccccc3)C2)cc1,54.8%,41.4%,46.6%,9.32% (active),17.9%,-4.87% (active),4.95% (active),54.5%,89.3%,80.5%
CCC(C)N(c1ccc(Cl)cc1)c1nc(-c2ccc(Br)cc2)cs1 (stereo not given),105%,80.2%,99.2%,81.3%,131%,96.4%,70.9%,94.7%,81.7%,82.7%
CSc1nnc(-c2cnn3c2NC(c2ccccc2)C3)n1-c1ccc(C(F)(F)F)cc1 (stereo not given),50.2%,56%,78.5%,53.7%,70.6%,52.3%,32%,46.8%,48%,41.9%
C=C1C(=O)O[C@H]2[C@H]1CC/C(COC(=O)NCc1ccc(Cn3c(=O)sn(CCI)c3=O)cc1)=C\CC[C@@]1(C)O[C@@H]21,73.9%,91%,70.3%,68.3%,0.429% (active),27.7%,7% (active),120%,-16.1% (active),-6.69% (active)
CCC(=C(c1ccc(OCCN2CCCC2)cc1)c1ccc(OCCN2CCCC2)cc1)c1ccc(Cl)cc1,-28.2% (active),92.7%,-62.9% (active),-73.4% (active),-12.5% (active),-84.6% (active),-58.7% (active),46.8%,-38.7% (active),-27.2% (active)
